Tests used:
Test in all cases: PBM binding z-score (relative to random genomic background probes); higher = stronger binding; sequences stand for … in GC…GCGATTGACAGCGTAGAATGAAGG
[1] = tested on: FXR:RXRa (NR concentration 270 nM, RXRa partner concentration 90 nM)
How it was run: (§1)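 The probes on custom Agilent 4×180K protein-binding microarrays were double-stranded, with 34-nt variable regions bearing direct-repeat seeds, single-nucleotide variants, half-site ablations and random human genomic background sequences. Incubation lasted 1 h with ligand-free nuclear receptor dimers in PBS pH 7.4, 2% milk, 0.02% Triton X-100, 1 mM DTT, 0.2 mg/mL BSA and 0.4 mg/ml salmon testes DNA. Antibodies against each partner (one per run) detected bound dimers, and fluorescence scans were regression-normalized. Binding z-scores take the random background probes as reference.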

[2] = tested on: LXRa:RXRa (NR concentration 270 nM, RXRa partner concentration 90 nM)
How it was run: as §1

[3] = tested on: LXRa homodimer (NR concentration 270 nM)
How it was run: as §1

[4] = tested on: LXRb:RXRa (NR concentration 270 nM, RXRa partner concentration 90 nM)
How it was run: as §1

[5] = tested on: LXRb homodimer (NR concentration 270 nM)
How it was run: as §1

[6] = tested on: PPARa:RXRa (NR concentration 270 nM, RXRa partner concentration 90 nM)
How it was run: as §1

[7] = tested on: PPARg:RXRa (NR concentration 180 nM, RXRa partner concentration 90 nM)
How it was run: as §1

[8] = tested on: PPARg:RXRa 270nM:90nM, anti-RXR (NR concentration 270 nM, RXRa partner concentration 90 nM)
How it was run: as §1

[9] = tested on: PPARg:RXRa 30nM:10nM, anti-RXR (NR concentration 30 nM, RXRa partner concentration 10 nM)
How it was run: as §1

[10] = tested on: PPARg:RXRa 90nM:30nM, anti-RXR (NR concentration 90 nM, RXRa partner concentration 30 nM)
How it was run: as §1

Sequence	PBM binding z-score [1]	PBM binding z-score [2]	PBM binding z-score [3]	PBM binding z-score [4]	PBM binding z-score [5]	PBM binding z-score [6]	PBM binding z-score [7]	PBM binding z-score [8]	PBM binding z-score [9]	PBM binding z-score [10]
ATCTCTAGGTAAGACTCATTTCAGTGAAGAACGC	0.503	0.373	0.526	0.488	0.888	-0.0236	0.0953	0.265	0.363	0.295
CAAACTAGGTCAAGGTCAAAGGCGGTTTGTGCCA	6.43	5.36	3.25	4.34	1.01	5.91	9.82	8.02	6.66	8.34
TCAGACAGGTGAAGGTGACTCAGGTACGCAGTCG	0.795	0.409	-0.133	0.864	0.128	1.58	0.781	2.13	3.51	2.83
CCAGACAGGTGAGACGGTAACTCAGCCTCGATTA	-0.078	-0.00881	0.268	-0.263	-0.377	0.144	0.367	0.232	-0.249	-0.285
CGAACGAGGGCATGAGTCGATAGCAAATGCCGAT	0.37	0.268	-0.569	-0.0412	-0.951	1.48	1.74	2.28	0.37	1.93
TCATATAGGTAATACAGGTGAAATTCGGCATCTA	1.05	1.37	0.75	1.17	0.147	1.96	1.65	2.53	3.85	3.09
AGAATGAGGTTACCAAAGACCAGGGAAACGCTTG	1.97	4.34	-0.091	1.87	-0.385	3.27	2.53	2.62	0.863	1.86
CCTAGCAGGGCAGGGTCACTCAAGCATTTCGCTT	2.68	2.17	-0.361	2.12	-1.22	3.32	1.4	2.37	-0.0964	1.47
TTACCAAGGTGAGCTGATGTCGTTGATCCAACTC	0.178	-0.111	-0.671	-0.252	-0.971	0.344	0.146	0.25	0.147	0.11
AGCACGAGGGCACGCTGAGTTGATAGCAGAGTAG	0.941	0.602	-0.669	0.23	-1.28	1.61	1.22	0.752	-0.187	0.162
TCGAGTAGGTTACCAATTGGGCATTCAGCTTTCT	0.0774	0.268	-0.567	0.437	-0.954	0.973	-0.0221	1.3	0.909	1.06
TGTAGTTGGTCACGGAGGTCACACACGACGGGTA	3.41	3.44	2.52	3.09	0.847	3.87	3.72	3.52	1.51	2.93
CAAACTAGGTCAAGGACAGTGAATCTCCGCACGC	3.5	2.6	0.383	1.84	0.431	4.98	7.68	6.71	4.3	6.04
CCTGCTAGGTTATGGTCAGCTAATCTACAGTATG	-0.0301	-0.0994	-0.554	-0.211	-0.277	-0.0739	-0.279	-0.092	-0.295	-0.423
CCGAGTCGGTTATGGGGCATTCAGGCAACGGTGA	-0.323	-0.235	-0.49	-0.14	-0.656	0.438	0.463	1.66	-0.306	0.771
GGAACGAGGGCATTCGAGTTTATAGCATGGCGAT	1.12	4.61	0.296	0.629	-0.537	1.57	0.982	0.798	-0.0706	0.209
CAAACTAGGTCAAGAGGTCACAGTCCGCTTCCCG	6.79	5.84	4.4	4.97	1.01	6.61	10.2	8.35	7.25	8.69
TCACCAAGGTGAGCTGAGGTCGTTGATCCAACTC	1.24	0.999	-0.747	0.743	-1.63	1.6	0.00194	1.01	0.915	0.958
ATATTTAGGTTACATCCGGGTCATTCAGGCTATG	2.65	4.19	2.61	3.21	1.94	4.28	4.37	4.16	2.28	3.35
CAAACTAGGTCATCGGAAGGTCAAAGTCCGCATG	6.11	5.83	5.44	4.82	1.45	6.01	8.72	7.35	5.14	7.04
CCGACTGGGGCCTAAGGTTACCATAAGCCAGCCC	0.328	1.58	-0.169	0.716	-1.28	1.26	0.941	2.51	0.0484	1.11
CGTCACAGTTCAACTAAGGTAACGTAAAGCACGC	3.5	3.37	1.17	2.07	0.36	3.14	1.61	1.49	0.576	0.859
GCTGCTAGGTCAACTGATAGTCAGCTAAAGCTCG	4	2.78	-0.18	1.91	-0.159	3.77	2.91	3.17	0.765	2.41
ATCGAAAGGTCGTGAGGCGAGTATACAGAAAGGC	5.83	4.11	0.273	3.21	0.391	5.07	3.85	4.18	1.56	2.61

— the supplement of paper PMC6555819
